# Results as given in publication PMC7862700, “An all-to-all approach to the identification of sequence-specific readers for epigenetic DNA modifications on cytosine”.
# Assays:
# Assay in all cases: DAPPL (digital affinity profiling via proximity ligation, sequencing); 10 mM Tris-HCl pH 7.5, 50 mM NaCl, 1 mM DTT, 4% glycerol, room temperature, 30 min; GST-TFs on glutathione beads, 16-mer random dsDNA library, 0.1% formaldehyde crosslink after washing; high values mean tight binding
# FLI1 = biological target: T1, FLI1 (Homo sapiens, UniProt Q01543 1-452); conditions: protein: recombinant; tags: N-terminal GST; dsDNA, one strand shown
# T1 sequence: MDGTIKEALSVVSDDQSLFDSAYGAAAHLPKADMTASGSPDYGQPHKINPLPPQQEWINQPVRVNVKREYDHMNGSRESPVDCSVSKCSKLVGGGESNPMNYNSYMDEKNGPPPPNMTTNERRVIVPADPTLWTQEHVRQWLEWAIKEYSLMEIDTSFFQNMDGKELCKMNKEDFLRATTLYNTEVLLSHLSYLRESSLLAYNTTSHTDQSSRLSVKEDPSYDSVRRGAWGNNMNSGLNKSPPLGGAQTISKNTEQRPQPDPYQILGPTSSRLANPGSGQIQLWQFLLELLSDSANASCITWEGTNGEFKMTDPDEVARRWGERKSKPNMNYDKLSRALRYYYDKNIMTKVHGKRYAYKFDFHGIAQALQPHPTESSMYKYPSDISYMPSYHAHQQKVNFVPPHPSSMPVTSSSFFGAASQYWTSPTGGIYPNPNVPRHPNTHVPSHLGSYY
# In short: (§1)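 Sequencing on an Illumina NextSeq500 followed washing, crosslinking with 0.1% formaldehyde, proximity ligation (BsaI/T4 ligase, 1 h, 37 °C) and PCR amplification of pools that had been incubated for 30 min at room temperature with 200 nmole of a random double-stranded 16-mer DNA library in Tris/NaCl/DTT/glycerol buffer. Each pool held DNA-barcoded human transcription factors, expressed in yeast as GST fusions and captured on glutathione beads, plus a tag-only sample. Binding signal is a hexamer's read frequency for a factor divided by its frequency in the tag-only sample.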
# ELK1 = biological target: T2, ELK1 (Homo sapiens, UniProt P19419 1-428); conditions: protein: recombinant; tags: N-terminal GST; dsDNA, one strand shown
# T2 sequence: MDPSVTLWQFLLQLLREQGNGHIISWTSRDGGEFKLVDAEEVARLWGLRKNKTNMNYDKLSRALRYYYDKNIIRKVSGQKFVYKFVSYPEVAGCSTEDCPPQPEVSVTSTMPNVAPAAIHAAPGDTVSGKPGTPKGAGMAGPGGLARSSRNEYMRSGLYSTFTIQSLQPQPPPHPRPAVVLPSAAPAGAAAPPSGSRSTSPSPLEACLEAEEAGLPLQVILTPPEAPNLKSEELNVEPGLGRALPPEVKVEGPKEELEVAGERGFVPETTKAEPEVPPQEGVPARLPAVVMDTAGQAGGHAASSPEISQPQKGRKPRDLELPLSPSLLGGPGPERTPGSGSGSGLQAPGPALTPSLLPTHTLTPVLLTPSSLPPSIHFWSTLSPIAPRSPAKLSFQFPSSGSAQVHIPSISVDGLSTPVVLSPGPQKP
# In short: as §1
# GABPA = biological target: T3, GABPA (Homo sapiens, UniProt Q06546 1-454); conditions: protein: recombinant; tags: N-terminal GST; dsDNA, one strand shown
# T3 sequence: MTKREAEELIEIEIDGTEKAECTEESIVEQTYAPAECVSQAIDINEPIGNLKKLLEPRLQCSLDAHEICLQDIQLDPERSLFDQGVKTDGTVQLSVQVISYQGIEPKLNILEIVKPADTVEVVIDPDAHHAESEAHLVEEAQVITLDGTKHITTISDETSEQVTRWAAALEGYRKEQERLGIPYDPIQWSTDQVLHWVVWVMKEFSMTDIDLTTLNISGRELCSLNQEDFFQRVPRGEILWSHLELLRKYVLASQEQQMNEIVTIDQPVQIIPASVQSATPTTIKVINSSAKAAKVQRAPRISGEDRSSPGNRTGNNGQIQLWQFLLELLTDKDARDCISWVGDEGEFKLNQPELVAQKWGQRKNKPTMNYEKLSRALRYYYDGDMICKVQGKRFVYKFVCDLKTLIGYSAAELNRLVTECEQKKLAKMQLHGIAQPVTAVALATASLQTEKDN
# In short: as §1
# ERG = biological target: T4, ERG (Homo sapiens, UniProt P11308 1-479); conditions: protein: recombinant; tags: N-terminal GST; dsDNA, one strand shown
# T4 sequence: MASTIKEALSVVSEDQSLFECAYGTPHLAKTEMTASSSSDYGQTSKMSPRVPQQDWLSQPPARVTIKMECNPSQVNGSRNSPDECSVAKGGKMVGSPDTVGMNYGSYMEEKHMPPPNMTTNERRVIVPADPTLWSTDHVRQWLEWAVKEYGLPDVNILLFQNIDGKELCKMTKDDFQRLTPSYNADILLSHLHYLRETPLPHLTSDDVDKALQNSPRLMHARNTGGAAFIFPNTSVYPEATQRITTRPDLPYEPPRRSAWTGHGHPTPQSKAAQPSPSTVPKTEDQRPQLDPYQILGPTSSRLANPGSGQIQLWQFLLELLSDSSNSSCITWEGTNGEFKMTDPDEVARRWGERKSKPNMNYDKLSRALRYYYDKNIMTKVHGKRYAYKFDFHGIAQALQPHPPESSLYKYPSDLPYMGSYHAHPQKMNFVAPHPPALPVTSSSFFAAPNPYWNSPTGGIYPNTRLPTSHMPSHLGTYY
# In short: as §1
# ELF1 = ELF1 (Homo sapiens, UniProt P32519 1-619); conditions: protein: recombinant; tags: N-terminal GST; dsDNA, one strand shown
# Chain of ELF1 (P32519 whole entry): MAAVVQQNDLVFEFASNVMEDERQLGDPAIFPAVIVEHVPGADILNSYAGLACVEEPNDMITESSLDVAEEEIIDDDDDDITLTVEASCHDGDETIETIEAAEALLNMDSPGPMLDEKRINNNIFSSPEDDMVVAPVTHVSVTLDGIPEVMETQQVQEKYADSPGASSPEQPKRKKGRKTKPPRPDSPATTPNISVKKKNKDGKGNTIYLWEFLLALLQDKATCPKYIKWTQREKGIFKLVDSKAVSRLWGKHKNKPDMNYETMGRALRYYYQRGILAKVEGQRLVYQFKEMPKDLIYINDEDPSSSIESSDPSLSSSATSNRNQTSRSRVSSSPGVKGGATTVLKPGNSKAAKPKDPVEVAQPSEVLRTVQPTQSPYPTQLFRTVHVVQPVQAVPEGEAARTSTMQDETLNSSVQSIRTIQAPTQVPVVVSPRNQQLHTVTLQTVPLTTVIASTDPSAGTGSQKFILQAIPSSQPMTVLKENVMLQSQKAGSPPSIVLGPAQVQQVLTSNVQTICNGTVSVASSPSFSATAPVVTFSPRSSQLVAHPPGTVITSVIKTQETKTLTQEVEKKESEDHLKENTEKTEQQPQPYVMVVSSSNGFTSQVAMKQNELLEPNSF
# In short: as §1
# EHF = biological target: T5, EHF (Homo sapiens, UniProt Q9NZC4 1-300); conditions: protein: recombinant; tags: N-terminal GST; dsDNA, one strand shown
# T5 sequence: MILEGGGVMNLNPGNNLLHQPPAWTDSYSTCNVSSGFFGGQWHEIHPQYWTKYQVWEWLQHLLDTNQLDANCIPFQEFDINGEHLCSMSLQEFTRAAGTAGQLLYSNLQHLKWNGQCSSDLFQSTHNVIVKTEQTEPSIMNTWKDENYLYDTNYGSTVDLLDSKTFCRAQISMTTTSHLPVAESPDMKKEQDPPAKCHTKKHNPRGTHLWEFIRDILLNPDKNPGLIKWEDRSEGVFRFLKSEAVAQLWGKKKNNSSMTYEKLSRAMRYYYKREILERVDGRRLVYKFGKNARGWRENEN
# In short: as §1
# SPI1 = SPI1 (Homo sapiens, UniProt P17947 1-270); conditions: protein: recombinant; tags: N-terminal GST; dsDNA, one strand shown
# In short: as §1
# SPIB = SPIB (Homo sapiens, UniProt Q01892 1-262); conditions: protein: recombinant; tags: N-terminal GST; dsDNA, one strand shown
# Chain of SPIB (Q01892 whole entry): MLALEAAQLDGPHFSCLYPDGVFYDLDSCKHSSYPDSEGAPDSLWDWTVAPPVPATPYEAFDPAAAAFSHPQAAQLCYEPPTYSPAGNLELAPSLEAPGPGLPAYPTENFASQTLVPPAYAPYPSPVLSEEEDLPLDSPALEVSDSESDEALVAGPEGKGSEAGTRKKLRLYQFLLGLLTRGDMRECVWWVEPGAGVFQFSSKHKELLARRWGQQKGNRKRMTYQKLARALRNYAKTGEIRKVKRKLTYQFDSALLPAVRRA
# In short: as §1
# ELK3 = biological target: T6, ELK3 (Homo sapiens, UniProt P41970 1-407); conditions: protein: recombinant; tags: N-terminal GST; dsDNA, one strand shown
# T6 sequence: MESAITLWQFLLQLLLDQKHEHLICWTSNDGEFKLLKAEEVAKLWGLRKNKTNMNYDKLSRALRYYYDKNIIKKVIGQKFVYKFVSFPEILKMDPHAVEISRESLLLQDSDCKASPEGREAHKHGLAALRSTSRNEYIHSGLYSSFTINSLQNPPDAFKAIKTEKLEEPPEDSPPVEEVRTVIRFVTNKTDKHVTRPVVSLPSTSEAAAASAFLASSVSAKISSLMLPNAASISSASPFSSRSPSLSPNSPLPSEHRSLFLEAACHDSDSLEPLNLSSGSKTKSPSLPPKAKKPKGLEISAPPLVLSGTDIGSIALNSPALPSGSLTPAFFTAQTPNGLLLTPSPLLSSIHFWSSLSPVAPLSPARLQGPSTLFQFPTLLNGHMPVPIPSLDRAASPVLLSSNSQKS
# In short: as §1
# FEV = biological target: T7, FEV (Homo sapiens, UniProt Q99581 1-238); conditions: protein: recombinant; tags: N-terminal GST; dsDNA, one strand shown
# T7 sequence: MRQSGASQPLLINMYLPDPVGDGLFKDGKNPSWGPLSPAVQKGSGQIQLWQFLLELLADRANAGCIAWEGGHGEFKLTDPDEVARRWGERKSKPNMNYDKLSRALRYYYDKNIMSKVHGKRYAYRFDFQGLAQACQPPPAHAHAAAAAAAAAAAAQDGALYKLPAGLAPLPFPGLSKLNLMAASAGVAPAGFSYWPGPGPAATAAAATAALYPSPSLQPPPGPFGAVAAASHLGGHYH
# In short: as §1
# ETV5 = ETV5 (Homo sapiens, UniProt P41161 1-510); conditions: protein: recombinant; tags: N-terminal GST; dsDNA, one strand shown
# Chain of ETV5 (P41161 whole entry): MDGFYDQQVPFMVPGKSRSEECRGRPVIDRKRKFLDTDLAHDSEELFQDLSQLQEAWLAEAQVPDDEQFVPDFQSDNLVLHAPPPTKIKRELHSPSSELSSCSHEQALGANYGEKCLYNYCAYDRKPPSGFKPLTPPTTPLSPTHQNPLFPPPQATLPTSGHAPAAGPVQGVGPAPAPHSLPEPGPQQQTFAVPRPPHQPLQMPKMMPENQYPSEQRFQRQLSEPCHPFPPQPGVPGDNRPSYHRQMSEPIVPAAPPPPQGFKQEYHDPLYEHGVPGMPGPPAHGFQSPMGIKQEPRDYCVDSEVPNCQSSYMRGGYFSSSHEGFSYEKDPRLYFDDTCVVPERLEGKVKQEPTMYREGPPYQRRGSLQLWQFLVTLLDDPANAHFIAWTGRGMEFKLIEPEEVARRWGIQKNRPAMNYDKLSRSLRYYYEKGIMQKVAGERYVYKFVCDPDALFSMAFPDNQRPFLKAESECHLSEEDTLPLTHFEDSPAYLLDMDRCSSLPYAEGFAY
# In short: as §1
# HSF1 = HSF1 (Homo sapiens, UniProt Q00613 1-529); conditions: protein: recombinant; tags: N-terminal GST; chain copies: 3; dsDNA, one strand shown
# Chain of HSF1 (Q00613 whole entry): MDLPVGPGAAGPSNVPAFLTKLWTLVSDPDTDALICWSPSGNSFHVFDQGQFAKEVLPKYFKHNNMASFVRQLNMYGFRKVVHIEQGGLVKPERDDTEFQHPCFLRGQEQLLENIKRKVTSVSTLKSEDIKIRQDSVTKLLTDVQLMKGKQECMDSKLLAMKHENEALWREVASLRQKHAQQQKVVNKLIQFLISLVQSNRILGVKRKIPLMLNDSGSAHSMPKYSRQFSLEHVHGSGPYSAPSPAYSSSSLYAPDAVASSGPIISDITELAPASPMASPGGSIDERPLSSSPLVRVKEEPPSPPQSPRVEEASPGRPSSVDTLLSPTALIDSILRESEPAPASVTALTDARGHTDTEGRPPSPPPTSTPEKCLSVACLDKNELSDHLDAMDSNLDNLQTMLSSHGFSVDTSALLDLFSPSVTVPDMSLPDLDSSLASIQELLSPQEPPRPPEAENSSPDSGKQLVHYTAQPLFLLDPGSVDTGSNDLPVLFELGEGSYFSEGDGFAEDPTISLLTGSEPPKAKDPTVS
# In short: as §1
# SPIC = biological target: T8, SPIC (Homo sapiens, UniProt Q8N5J4 1-248); conditions: protein: recombinant; tags: N-terminal GST; dsDNA, one strand shown
# T8 sequence: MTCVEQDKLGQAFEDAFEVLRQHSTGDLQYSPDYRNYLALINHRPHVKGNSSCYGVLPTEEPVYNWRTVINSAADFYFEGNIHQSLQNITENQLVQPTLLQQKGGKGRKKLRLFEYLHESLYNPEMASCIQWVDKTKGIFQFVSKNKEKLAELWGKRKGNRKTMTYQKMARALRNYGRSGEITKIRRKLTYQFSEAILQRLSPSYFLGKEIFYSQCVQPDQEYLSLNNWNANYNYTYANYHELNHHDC
# In short: as §1
# ELF4 = ELF4 (Homo sapiens, UniProt Q99607 1-663); conditions: protein: recombinant; tags: N-terminal GST; dsDNA, one strand shown
# Chain of ELF4 (Q99607 whole entry): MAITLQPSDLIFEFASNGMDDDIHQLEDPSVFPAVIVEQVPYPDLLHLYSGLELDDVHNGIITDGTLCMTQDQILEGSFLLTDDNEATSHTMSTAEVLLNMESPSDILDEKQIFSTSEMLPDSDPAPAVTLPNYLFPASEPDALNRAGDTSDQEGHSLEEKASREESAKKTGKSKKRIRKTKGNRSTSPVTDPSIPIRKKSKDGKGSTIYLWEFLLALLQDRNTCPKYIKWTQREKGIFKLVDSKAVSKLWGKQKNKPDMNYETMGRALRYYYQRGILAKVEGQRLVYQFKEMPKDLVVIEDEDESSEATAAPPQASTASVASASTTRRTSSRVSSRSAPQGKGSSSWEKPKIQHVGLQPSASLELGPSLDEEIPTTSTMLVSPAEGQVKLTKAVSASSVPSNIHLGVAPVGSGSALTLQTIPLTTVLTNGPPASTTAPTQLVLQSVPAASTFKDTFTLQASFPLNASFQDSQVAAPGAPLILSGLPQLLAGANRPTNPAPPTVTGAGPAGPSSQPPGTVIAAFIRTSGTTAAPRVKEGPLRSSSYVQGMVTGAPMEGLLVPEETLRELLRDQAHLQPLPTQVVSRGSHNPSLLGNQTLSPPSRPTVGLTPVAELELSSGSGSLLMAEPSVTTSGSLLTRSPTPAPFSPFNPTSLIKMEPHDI
# In short: as §1
# ELK4 = biological target: T9, ELK4 (Homo sapiens, UniProt P28324-2 1-405); conditions: protein: recombinant; tags: N-terminal GST; dsDNA, one strand shown
# T9 sequence: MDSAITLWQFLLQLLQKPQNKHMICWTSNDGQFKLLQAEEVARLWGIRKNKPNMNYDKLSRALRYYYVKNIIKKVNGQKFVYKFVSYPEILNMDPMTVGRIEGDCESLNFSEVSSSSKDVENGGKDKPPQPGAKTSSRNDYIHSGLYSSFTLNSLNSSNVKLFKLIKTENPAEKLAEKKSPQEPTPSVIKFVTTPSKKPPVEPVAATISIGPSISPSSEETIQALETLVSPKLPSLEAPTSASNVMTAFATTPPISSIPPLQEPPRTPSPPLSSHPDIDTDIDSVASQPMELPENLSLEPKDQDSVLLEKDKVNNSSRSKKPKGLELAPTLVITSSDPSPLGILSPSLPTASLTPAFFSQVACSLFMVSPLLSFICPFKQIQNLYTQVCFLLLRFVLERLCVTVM
# In short: as §1
# ETV2 = biological target: T10, ETV2 (Homo sapiens, UniProt O00321 1-342); conditions: protein: recombinant; tags: N-terminal GST; dsDNA, one strand shown
# T10 sequence: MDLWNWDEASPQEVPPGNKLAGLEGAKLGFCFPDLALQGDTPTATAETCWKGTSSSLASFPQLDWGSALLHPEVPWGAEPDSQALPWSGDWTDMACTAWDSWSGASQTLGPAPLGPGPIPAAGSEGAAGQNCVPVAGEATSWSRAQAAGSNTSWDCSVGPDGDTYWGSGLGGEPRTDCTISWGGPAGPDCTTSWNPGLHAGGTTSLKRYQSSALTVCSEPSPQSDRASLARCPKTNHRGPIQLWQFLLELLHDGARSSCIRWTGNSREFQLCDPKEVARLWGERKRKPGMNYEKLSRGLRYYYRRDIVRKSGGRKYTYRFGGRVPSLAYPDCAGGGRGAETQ
# In short: as §1
# ELF3 = biological target: T11, ELF3 (Homo sapiens, UniProt P78545 1-371); conditions: protein: recombinant; tags: N-terminal GST; dsDNA, one strand shown
# T11 sequence: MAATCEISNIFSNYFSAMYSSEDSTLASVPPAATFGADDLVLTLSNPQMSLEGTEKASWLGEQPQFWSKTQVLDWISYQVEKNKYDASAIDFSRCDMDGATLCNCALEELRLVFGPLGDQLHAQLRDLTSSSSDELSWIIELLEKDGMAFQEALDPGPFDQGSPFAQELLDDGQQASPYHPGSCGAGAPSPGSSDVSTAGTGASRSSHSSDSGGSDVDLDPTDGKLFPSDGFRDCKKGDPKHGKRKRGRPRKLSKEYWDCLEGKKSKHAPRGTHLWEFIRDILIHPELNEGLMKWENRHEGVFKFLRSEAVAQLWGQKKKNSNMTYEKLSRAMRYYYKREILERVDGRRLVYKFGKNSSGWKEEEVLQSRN
# In short: as §1
# CRX = CRX (Homo sapiens, UniProt O43186 1-299); conditions: protein: recombinant; tags: N-terminal GST; dsDNA, one strand shown
# Chain of CRX (O43186 whole entry): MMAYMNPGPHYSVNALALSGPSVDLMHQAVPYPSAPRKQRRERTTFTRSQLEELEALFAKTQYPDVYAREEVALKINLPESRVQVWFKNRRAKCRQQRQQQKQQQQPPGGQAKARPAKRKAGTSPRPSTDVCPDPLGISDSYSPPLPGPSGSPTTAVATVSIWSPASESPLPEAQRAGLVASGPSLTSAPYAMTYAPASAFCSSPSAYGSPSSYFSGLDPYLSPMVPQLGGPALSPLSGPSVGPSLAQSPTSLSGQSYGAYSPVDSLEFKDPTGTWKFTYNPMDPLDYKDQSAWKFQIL
# In short: as §1
# ETV1 = ETV1 (Homo sapiens, UniProt P50549 1-477); conditions: protein: recombinant; tags: N-terminal GST; dsDNA, one strand shown
# Chain of ETV1 (P50549 whole entry): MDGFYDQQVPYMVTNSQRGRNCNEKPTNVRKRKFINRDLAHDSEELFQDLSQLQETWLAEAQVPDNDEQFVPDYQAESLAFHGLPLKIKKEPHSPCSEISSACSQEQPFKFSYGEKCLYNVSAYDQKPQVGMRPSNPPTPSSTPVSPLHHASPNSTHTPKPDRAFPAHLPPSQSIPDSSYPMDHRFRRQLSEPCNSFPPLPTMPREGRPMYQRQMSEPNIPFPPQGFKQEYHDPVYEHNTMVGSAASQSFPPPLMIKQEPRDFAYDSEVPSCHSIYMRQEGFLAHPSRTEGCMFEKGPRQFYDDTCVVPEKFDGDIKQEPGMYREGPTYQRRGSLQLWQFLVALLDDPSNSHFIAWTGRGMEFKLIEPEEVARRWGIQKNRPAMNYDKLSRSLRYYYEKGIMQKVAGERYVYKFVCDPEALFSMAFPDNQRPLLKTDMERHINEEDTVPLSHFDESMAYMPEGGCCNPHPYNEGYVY
# In short: as §1
sequence,measurement,setting,value
ATTTGA,binding signal,FLI1,"1.34 fold enrichment (6-mer frequency, TF over GST control)"
same,binding signal,ELK1,"1.1 fold enrichment (6-mer frequency, TF over GST control)"
same,binding signal,GABPA,"1.26 fold enrichment (6-mer frequency, TF over GST control)"
same,binding signal,ERG,"1.23 fold enrichment (6-mer frequency, TF over GST control)"
same,binding signal,ELF1,"1.12 fold enrichment (6-mer frequency, TF over GST control)"
same,binding signal,EHF,"1.27 fold enrichment (6-mer frequency, TF over GST control)"
same,binding signal,SPI1,"1.17 fold enrichment (6-mer frequency, TF over GST control)"
same,binding signal,SPIB,"1.36 fold enrichment (6-mer frequency, TF over GST control)"
same,binding signal,ELK3,"1.05 fold enrichment (6-mer frequency, TF over GST control)"
same,binding signal,FEV,"1.17 fold enrichment (6-mer frequency, TF over GST control)"
same,binding signal,ETV5,"1.16 fold enrichment (6-mer frequency, TF over GST control)"
same,binding signal,HSF1,"1.21 fold enrichment (6-mer frequency, TF over GST control)"
same,binding signal,SPIC,"1.11 fold enrichment (6-mer frequency, TF over GST control)"
same,binding signal,ELF4,"1.21 fold enrichment (6-mer frequency, TF over GST control)"
same,binding signal,ELK4,"1.07 fold enrichment (6-mer frequency, TF over GST control)"
same,binding signal,ETV2,"1.16 fold enrichment (6-mer frequency, TF over GST control)"
same,binding signal,ELF3,"1.16 fold enrichment (6-mer frequency, TF over GST control)"
same,binding signal,CRX,"1.41 fold enrichment (6-mer frequency, TF over GST control)"
same,binding signal,ETV1,"1.2 fold enrichment (6-mer frequency, TF over GST control)"
